Test results taken from PubChem BioAssay.
A number with no mark means an inactive call. No rule for the calls is given here.

Target: Pantothenate synthetase (Mycobacterium tuberculosis (strain ATCC 25618 / H37Rv)) (UniProt P9WIL5)
Assay: Coupled enzyme confirmation of inhibitors against recombinant Mtb PanC (AID 375);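 also: 0% = full reaction with vehicle and 100% = no enzyme background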
Details: coupled enzyme assay; at 10 µM, hits give high values

Sequence of Pantothenate synthetase (Mycobacterium tuberculosis (strain ATCC 25618 / H37Rv)) (P9WIL5 whole entry, looked up): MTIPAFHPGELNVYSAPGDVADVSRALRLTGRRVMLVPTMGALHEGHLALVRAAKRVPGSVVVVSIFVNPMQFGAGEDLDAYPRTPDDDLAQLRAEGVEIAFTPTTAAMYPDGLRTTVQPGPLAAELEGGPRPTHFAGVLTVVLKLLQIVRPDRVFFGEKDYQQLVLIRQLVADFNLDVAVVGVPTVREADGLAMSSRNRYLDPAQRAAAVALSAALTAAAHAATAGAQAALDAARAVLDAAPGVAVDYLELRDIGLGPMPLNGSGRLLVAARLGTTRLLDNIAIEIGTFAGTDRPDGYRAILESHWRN

Row | SMILES | inhibition
1 | O=C1CC(Cc2ccccc2)C(=O)N1CCCn1ccnc1 (configuration not stated) | 0%
2 | Cc1ccc(C)n1-c1ccc(N2CCOCC2)cc1 | 0%
3 | N#Cc1nc(COc2ccccc2Cl)oc1N1CCCCCC1 | 0%
4 | CCCN(CCC)CCCNS(=O)(=O)c1ccc2c(c1)oc(=O)n2C | 0%
5 | CC(=O)N1CCc2cc(S(=O)(=O)NC(CC(C)C)C(=O)N3CCn4c3nc3ccccc34)ccc21 (configuration not stated) | 0%
6 | O=C(Nc1nccs1)NC(C(F)(F)F)C(F)(F)F | 7%
7 | c1ccc(OCc2nc3ccccc3[nH]2)cc1 | 0%
8 | CN(C)c1ccc(CNCCC2(O)CCOC(C)(C)C2)cc1 (configuration not stated) | 2%
9 | CCOC(=O)c1[nH]nc(N)c1NC(=O)c1ccc(Cl)cc1Cl | 0%
10 | Clc1cccc(-c2nnc3sc(-c4ccccc4)nn23)c1 | 0%
11 | Oc1ccccc1-c1cc(C(F)(F)C(F)F)[nH]n1 | 0%
12 | Cc1ccccc1S(=O)(=O)Cc1ccc(C(=O)NCc2cccnc2)o1 | 0%
13 | COc1ccc(CC(=O)OCC(=O)NC(=O)NC2CCCCC2)cc1 | 7%
14 | Cc1ccc(NC(=O)CSc2nnc(-c3ccncc3)n2C)cc1C | 0%
15 | CCCOc1ccc([C@@H]2C3CN(C(=O)OCC)CC=C3C(C#N)=C(N)C2(C#N)C#N)cc1OC (some centres not stated) | 1%
16 | Cc1oc(-c2ccccc2F)nc1CS(=O)(=O)CC(=O)N1CCN(Cc2ccccc2)CC1 | 0%
17 | CCCn1c2ccccc2c2nnc(SCC(=O)Nc3ncccn3)nc21 | 8%
